In the library only some 13% were active in any assay of this set; here they are far more common.
RAM inhibit: inhibitors of the yeast RAM network | 190,000 compounds, 1.8% hits | inhibition, % at 50 µM | S. cerevisiae dse1pr::URA3 reporter, 5-FOA growth OD615, 2 d; analog-sensitive cbk1-as2 kinase mutant strain;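 active = inhibition above a set limit, 3 SD over mean compound inhibition, cut at about 8.4% in these data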;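 note: inhibition rescues growth on 5-FOA so higher OD means more RAM inhibition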
L major viab: inhibitors of Leishmania major promastigote growth. Leishmania major promastigotes, resazurin fluorescence viability. 200,000 compounds, 9% hits. inhibition, % at 10 µM; in the data active = inhibition above about 50%;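 note: promastigotes grown with compound for 44 hours at 28 °C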
CHOP inh: blocks CHOP induction under ER stress; CHO-K1 CHOP-promoter luciferase, tunicamycin-induced, 15-18 h; inhibition, % at 10 µM; 220,000 compounds, 3.8% hits; AID 2732;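 active = compounds that reduced the stress-induced luciferase reporter signal by more than about 70% of percent inhibition, limit read from the data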
WT yeast gro inh: growth inhibition of WT yeast, mitochondrial fusion screen; mitochondrial fusion phenotypic screen, WT strain; inhibition, % at 10 µM; 190,000 compounds, 2.1% hits; in the data active = inhibition above about 58%; tested in S. cerevisiae
A number is an active result; . = inactive; / = no result given.

SMILES | RAM inhibit | L major viab | CHOP inh | WT yeast gro inh
Cc1cc(C)c(Cn2cnc3ccccc32)c(C)c1 | . | . | . | .
O=C(Nc1ccc(S(=O)(=O)N2CCc3ccccc32)cc1)c1ccco1 | . | . | . | .
CCNc1nc2cccnc2s1 | / | / | . | /
COc1cc(OC)cc(C(=O)NNC(=O)CCc2ccccc2)c1 | . | . | . | .
CCOC(=O)C1CCN(C(=O)c2cc3ccccc3oc2=O)CC1 | . | . | . | .
COc1ccc(C2Nc3ccccc3C(=O)N2O)cc1CN1CCOCC1 (configuration not stated) | . | . | . | .
COc1ccc2cc(CN(CC3CCCO3)C(=O)Nc3ccccc3OC)c(=O)[nH]c2c1 (configuration not stated) | . | . | . | .
COc1cccc(/C=N/NC(=O)c2[nH]c(C)c(C(=O)N/N=C/c3cccc(OC)c3O)c2C)c1O | . | 91 | . | .
Cc1ncc([N+](=O)[O-])n1Cc1ccc(Cl)cc1 | . | 83 | . | .
Cc1cccc(N(C(=O)CCC(=O)Nc2cc(C)on2)C(C(=O)NC2CCCC2)c2ccc(C)o2)c1 (configuration not stated) | . | 89 | . | .
O=C(Nc1ccccc1)c1sc(N2CCOCC2)nc1-c1ccccc1 | . | . | . | .
CC(=O)Nc1ccccc1NC(=O)c1ccc(C)c(C)c1 | . | . | . | .
Cc1ccc(-c2csc(/C=C3\SC(C)C(=O)N3CC(=O)Nc3ccccc3F)n2)cc1 (configuration not stated) | / | / | 92.6 | /
Cc1cccc(C)c1-n1cccc1/C=C1\SC(=S)N(c2cccc(C(=O)O)c2)C1=O | . | . | . | 83.8
CCOC(=O)c1c(C)[nH]c(C)c1C(=O)COc1ncnc2cc([N+](=O)[O-])ccc12 | . | . | . | .
COc1ccc2c(C)nc(Nc3nc(C)cc(C)n3)nc2c1 | . | . | . | .
CCC(C)C(NC(=O)C1CCC(C)CC1)C(=O)Nc1cc(OC)ccc1OC (configuration not stated) | . | . | 82 | .
Cc1ccc(C(=O)Nc2nc(C(C)(C)C)cs2)s1 | . | 55 | 77 | .
N#Cc1ccsc1NC(=O)COC(=O)c1cc2ccccc2cc1O | . | 79 | . | .
Cc1ccc(S(=O)(=O)Nc2cc(=O)[nH]c3c2CCC3)cc1 | / | / | . | /
Cc1ccccc1OCc1csc(N)n1 | . | . | . | .
Cn1c(=O)[nH]c(=O)c2c1nc(CN1CCN(c3cccc(Cl)c3)CC1)n2CCc1ccccc1 | . | . | 82 | .
CCCCC(CC)C(=O)Nc1ccc(Nc2ccccc2)cc1 (configuration not stated) | . | 99 | . | .
C=CCNCCOCCOc1ccccc1-c1ccccc1 | . | 95.3 | . | .
Clc1ccc(-c2c[n+](Cc3ccc(Br)cc3)c3n2CCCCC3)cc1 | / | / | . | /
SMILES | RAM inhibit | L major viab | CHOP inh | WT yeast gro inh
COc1ccc(C(=O)N2CCCC(c3nc(-c4ccc(OC)c(OC)c4)no3)C2)c(OC)c1 (configuration not stated) | . | 87 | . | .
Clc1ccc(-c2nc3ccccc3n2OCc2ccccc2)cc1 | . | . | 81 | .
COc1ccc(S(=O)(=O)N2CCOCC2)cc1NC(=O)c1cccc2c(=O)c(C)c(-c3ccccc3)oc12 | . | . | . | .
O=C(CSc1nnc2ccccn12)NNC(=O)c1ccc(F)cc1 | . | . | . | .
CC(C)(O)C#Cc1ccc(CN2CCN(Cc3ccccc3)C(CCO)C2)cc1 (configuration not stated) | . | . | . | .
O=C(NC1CCCCC1)C(c1cccs1)N(Cc1cccs1)C(=O)c1cccs1 (configuration not stated) | . | 99 | . | .
CC(NC(=O)Cc1ccc([N+](=O)[O-])cc1)c1ccc2c(c1)OCO2 (configuration not stated) | / | / | . | /
Nc1nc(Cl)nc2c1ncn2[C@@H]1O[C@H](CO)[C@H](O)C1O (some centres not stated) | / | / | . | /
COCCN1Cc2cccc(C(=O)Nc3ccc(-c4nc5ccccc5[nH]4)cc3)c2C1=O | . | . | . | .
CCC(C)N(CC(=O)Nc1cccc(C)c1C)C(=O)CCl (configuration not stated) | . | 63.9 | . | .
O=C(OCc1ccccc1)/C(=C/c1ccc(Cl)cc1)NC(=O)c1ccccc1Cl | 9.2 | . | . | .
Cc1ccc(-c2ccc(S(=O)(=O)NCC3CCCO3)cc2)cc1 (configuration not stated) | . | . | . | .
Cc1ccc2nc(Cl)c(C3CC(c4cccs4)=NN3C(=O)CCCC(=O)O)cc2c1 (configuration not stated) | . | 57 | . | .
COc1ccc(C2CC(c3cccs3)=NN2C(=O)CSc2nc3ccccc3o2)cc1 (configuration not stated) | 8.5 | . | . | .
CC(C)(C)C(=O)NC(Nc1cccc2cccnc12)C(Cl)(Cl)Cl (configuration not stated) | . | 55.3 | . | .
CCOc1cc(CNCc2ccncc2)cc(Br)c1OCc1ccc(F)cc1 | . | 93 | . | .
O=C(COc1ccccc1F)NCc1ccc(-n2cccc2)cc1 | . | . | . | .
CSCCC(NC(=O)c1ccc(Cl)cc1)C(=O)OCC(=O)Nc1cc(Cl)ccc1C#N (configuration not stated) | 8.7 | 54 | . | .
COc1ccc(N2CCN(C(=O)c3ccc(Cn4c(=S)[nH]c5ccc(N6CCOCC6)cc5c4=O)cc3)CC2)cc1 | . | 91 | . | .
Cc1ccc(CN(Cc2ccco2)S(=O)(=O)c2ccc(S(=O)(=O)NCC3CCCO3)cc2)cc1 (configuration not stated) | 9.3 | . | . | .
O=C(CN1CCN(Cc2ccccc2)CC1)N1CCCCCC1 | . | . | . | .
O=C(C1=C[C@@H](c2ccc3c(c2)OCO3)C[C@@H](OCc2ccc(CO)cc2)O1)N1CCOCC1 | 11 | . | . | .
CCOc1ccc(Cn2nnc(C(=O)Nc3cc(C)cc(C)c3)c2N)cc1 | . | . | 75.1 | .
Cc1cc(C)c(-c2noc(C(=O)OC(C)(C)C)c2C(=O)OC(C)(C)C)c(C)c1 | . | . | . | 65.6
Cn1c(=O)c2c(SCC(=O)N3CCOCC3)nc(CC(C)(C)C)nc2n(C)c1=O | . | . | . | .
SMILES | RAM inhibit | L major viab | CHOP inh | WT yeast gro inh
O=C(/C=C/c1ccccc1)NC(NC(=S)Nc1ccc(C(=O)O)cc1)C(Cl)(Cl)Cl (configuration not stated) | . | . | . | .
Cc1onc(-c2c(Cl)cccc2Cl)c1C(=O)N=C(N)N1CCCC1 | / | / | . | /
O=C(Cc1cn(Cc2cccc(Cl)c2)c2ccccc12)N1CCCC1 | . | 98.5 | . | .
CN1CCN(CCCC(=O)c2ccc(C3CCCC3)cc2)CC1 | . | 97 | . | .
CCOc1cc(/C=C/c2cc(C(=O)O)c3ccccc3n2)ccc1OC | . | . | . | .
CCCCNC(=O)C(=O)N/N=C/c1cccc(Br)c1 | . | . | 70.6 | .
COC(=O)C1=C(C)N(c2ccc(C)c(C)c2)/C(=C/c2cccs2)C1=O | . | 82 | . | .
C=CCN1C(=O)/C(=C/c2ccc(OCC(=O)O)cc2)S/C1=N/c1nccs1 | . | . | . | .
COc1ccc(C(=O)C2CCCN(Cc3cnc(N4CCCC4)s3)C2)cc1OC (configuration not stated) | . | 72 | . | .
CCCCc1ccc(S(=O)(=O)NCCc2ccncc2)cc1 | . | 84 | . | .
O/N=C/c1cc(Br)ccc1OCc1ccccc1F | / | 100 | / | /
CC(C)(C)OC(=O)NNC(=O)c1cccs1 | . | . | . | .

From PubChem
